The structures appear in SMILES notation. Values joined by “and” are separate entries in the source; they are usually repeats but may differ in a detail not shown here. Identical values can stand only once. Inconclusive results are not listed. A structure can be active in one record and inactive in another. Active and inactive are the calls of the source. Unless noted, calls come from the whole dose curve; as a rule, active = well fitted curve in the direction sought with a large enough effect in the repeat runs; inconclusive = weak or mixed curves; inactive = no such curve, though single readings can be large; an effect the other way counts as inactive or inconclusive.

In PubChem BioAssay (Tox21) one finds Potency and outcome data, which are given here for 7 compounds.

The nature of experiment [1]: qHTS assay to test for compound auto fluorescence at 535 nm (green) in HEK293 cells (AID 720680). For orientation: qHTS replaces the single test concentration by a dilution series.
The nature of experiment [2]: qHTS assay to test for compound auto fluorescence at 460 nm (blue) in HEK293 cell free culture (AID 720681). In outline:
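Compounds were added to cell-free DMEM with 10% FBS and fluorescence read directly. The blue channel used 405 nm excitation and 460 nm emission, with triamterene as the reference fluorophore.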

The nature of experiment [3]: qHTS assay to test for compound auto fluorescence at 535 nm (green) in HEK293 cell free culture (AID 720682). The essentials:
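Measurement is a direct plate read of green fluorescence (485 nm in, 535 nm out) after compound addition to serum-supplemented DMEM lacking cells, with fluorescein used to express intensities.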

A short description of experiment [4]: qHTS assay to test for compound auto fluorescence at 590 nm (red) in HEK293 cell free culture (AID 720683). The essentials:
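Cell-free wells of DMEM with 10% FBS received compound, and intrinsic fluorescence was read at excitation/emission 540/590 nm. Values expressed as equivalence to Rose Bengal sodium.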

The nature of experiment [5]: qHTS assay to test for compound auto fluorescence at 590 nm (red) in HepG2 cell free culture (AID 720684). In outline: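 Compounds are added to culture medium (MEM, 10% FBS) lacking cells, then fluorescence is read at excitation 540 nm, emission 590 nm, with Rose Bengal sodium as the equivalency standard.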
Experiment [6] can be described thus: qHTS assay to test for compound auto fluorescence at 535 nm (green) in HepG2 cell free culture (AID 720686).
Experiment [7] in a line: qHTS assay to identify small molecule antagonists of the glucocorticoid receptor (GR) signaling pathway - cell viability counter screen (AID 720693). Note: nearly all actives have a fitted effect of over 55% in size.
Experiment [8] can be described thus: qHTS assay for identifying genotoxic compounds that show differential cytotoxicity against isogenic chicken DT40 cell lines with known DNA damage response pathways - wild type cell line (AID 743012). Note: nearly all actives have a fitted effect of over 60% in size. Note: potency is the fitted concentration of half-maximal effect. The essentials:
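Wild type DT40, 300 cells/well, ~0.5 h settle at 37 C/5% CO2; compounds in DMSO added by pintool; 40 h at 37 C/5% CO2; CellTiter-Glo, 30 min RT; luminescence.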

Experiment [9] is described as follows: qHTS assay for identifying genotoxic compounds that show differential cytotoxicity against isogenic chicken DT40 cell lines with known DNA damage response pathways - Rev3 mutant cell line (AID 743014). Note: nearly all actives have a fitted effect of over 55% in size. Note: potency is the fitted concentration of half-maximal effect.
Experiment [10] is described as follows: qHTS assay for identifying genotoxic compounds that show differential cytotoxicity against isogenic chicken DT40 cell lines with known DNA damage response pathways - Rad54/Ku70 mutant cell line (AID 743015). Note: nearly all actives have a fitted effect of over 60% in size. Note: potency is the fitted concentration of half-maximal effect.
A short description of experiment [11]: qHTS assay to identify small molecule antagonists of the androgen receptor (AR) signaling pathway - cell viability counter screen (AID 743033; note: nearly all actives have a fitted effect of over 45% in size; note: potency is the fitted concentration of half-maximal effect).
The nature of experiment [12]: qHTS assay to identify small molecule antagonists of the androgen receptor (AR) signaling pathway using the MDA cell line - cell viability counter screen (AID 743041; note: nearly all actives have a fitted effect of over 45% in size). The essentials:
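Same-well cytotoxicity was assessed by CellTiter-Fluor in MDA-kb2 AR-luc cells after 16 h of compound treatment under R1881 agonism.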

Experiment [13] has as its target Glucocorticoid receptor (Homo sapiens) (UniProt P04150). Briefly: qHTS assay to identify small molecule agonists of the glucocorticoid receptor (GR) signaling pathway (AID 720691; active = well fitted activation curve with a large enough effect in the signal ratio in the repeat runs, not every such curve was filed as active; the % refers to the signal ratio). The essentials: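 Fluorescence intensity from LiveBLAzer B/G FRET substrate (2 h, room temperature) reports beta-lactamase expression driven by the glucocorticoid response element in GR-bla HeLa cells after 18 h compound exposure at 37 C.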

Experiment [14] shares this target. In words: qHTS assay to identify small molecule antagonists of the glucocorticoid receptor (GR) signaling pathway (AID 720692; active = well fitted inhibition curve with a large enough effect in the signal ratio in the repeat runs, not every such curve was filed as active; the % refers to the signal ratio; note: potency is the fitted concentration of half-maximal effect). The essentials:
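HeLa GR-bla cells; cmpd + dex 5 nM final, 18 h 37 C; LiveBLAzer B/G FRET substrate 2 h RT; fluorescence intensity read. Antagonist mode, qHTS.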

The target in experiment [15] is Androgen receptor (Homo sapiens) (UniProt P10275). In words: qHTS assay to identify small molecule antagonists of the androgen receptor (AR) signaling pathway (AID 743035; active = well fitted inhibition curve with a large enough effect in the signal ratio in the repeat runs, not every such curve was filed as active; the % refers to the signal ratio). In outline:
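Fluorescence from a beta-lactamase FRET substrate (LiveBLAzer B/G, 2 h, room temperature) measured inhibition of R1881-stimulated signaling in GeneBLAzer AR-UAS-bla HEK293 cells exposed to compound for 16 h at 37C.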

Experiment [16] shares this target. In words: qHTS assay to identify small molecule agonists of the androgen receptor (AR) signaling pathway (AID 743036; active = well fitted activation curve with a large enough effect in the signal ratio in the repeat runs, with a control signal flat, not every such curve was filed as active; the % refers to the signal ratio). In outline: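 Beta-lactamase under UAS control, stably integrated in HEK293 GripTite cells, reports receptor activation. After 16 h compound treatment, cells received FRET substrate for 2 h at room temperature before fluorescence reading.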
For experiment [17] the target is unchanged. Briefly: qHTS assay to identify small molecule antagonists of the androgen receptor (AR) signaling pathway using the MDA cell line (AID 743042; note: nearly all actives have a fitted effect of over 55% in size). In outline: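 MDA-kb2 breast carcinoma cells carrying MMTV-luciferase (AR/GR responsive) were co-treated with compounds and the agonist R1881 for 16 h at 37C. Inhibition read as ONE-Glo luminescence; CellTiter-Fluor fluorescence measured in parallel for cytotoxicity.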

A short description of experiment [18]: qHTS assay to test for compound auto fluorescence at 460 nm (blue) in HepG2 cells (AID 720687). In outline:
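HepG2 cells in MEM with 10% FBS, attached overnight at 37 C, were exposed to compound or DMSO for 1 hr at 37 C, 5% CO2. Blue fluorescence was read at 405/460 nm, with triamterene as reference fluorophore.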

Glucocorticoid receptor (Homo sapiens), sequence (P04150 whole entry, looked up): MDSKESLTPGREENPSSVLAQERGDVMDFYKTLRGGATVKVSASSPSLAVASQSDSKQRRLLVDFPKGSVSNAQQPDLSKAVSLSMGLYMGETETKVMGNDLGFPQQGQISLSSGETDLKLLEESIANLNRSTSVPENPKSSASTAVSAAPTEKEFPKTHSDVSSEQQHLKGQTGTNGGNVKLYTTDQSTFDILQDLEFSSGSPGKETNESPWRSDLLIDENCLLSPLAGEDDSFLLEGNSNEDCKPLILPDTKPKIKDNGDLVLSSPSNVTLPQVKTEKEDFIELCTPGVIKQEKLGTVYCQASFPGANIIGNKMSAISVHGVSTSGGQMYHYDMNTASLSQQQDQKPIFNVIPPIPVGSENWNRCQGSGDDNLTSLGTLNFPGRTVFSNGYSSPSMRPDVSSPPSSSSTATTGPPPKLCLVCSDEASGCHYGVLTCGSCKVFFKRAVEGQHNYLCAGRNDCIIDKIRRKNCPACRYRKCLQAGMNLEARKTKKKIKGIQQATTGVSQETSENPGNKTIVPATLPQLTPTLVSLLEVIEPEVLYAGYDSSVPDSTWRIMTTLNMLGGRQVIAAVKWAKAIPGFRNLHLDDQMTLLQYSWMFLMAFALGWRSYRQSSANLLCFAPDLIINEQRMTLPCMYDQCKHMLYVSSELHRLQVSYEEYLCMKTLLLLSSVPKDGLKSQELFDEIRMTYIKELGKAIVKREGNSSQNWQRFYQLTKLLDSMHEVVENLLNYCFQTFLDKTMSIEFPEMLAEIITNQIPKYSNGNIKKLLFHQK
Androgen receptor (Homo sapiens), sequence (P10275 whole entry, looked up): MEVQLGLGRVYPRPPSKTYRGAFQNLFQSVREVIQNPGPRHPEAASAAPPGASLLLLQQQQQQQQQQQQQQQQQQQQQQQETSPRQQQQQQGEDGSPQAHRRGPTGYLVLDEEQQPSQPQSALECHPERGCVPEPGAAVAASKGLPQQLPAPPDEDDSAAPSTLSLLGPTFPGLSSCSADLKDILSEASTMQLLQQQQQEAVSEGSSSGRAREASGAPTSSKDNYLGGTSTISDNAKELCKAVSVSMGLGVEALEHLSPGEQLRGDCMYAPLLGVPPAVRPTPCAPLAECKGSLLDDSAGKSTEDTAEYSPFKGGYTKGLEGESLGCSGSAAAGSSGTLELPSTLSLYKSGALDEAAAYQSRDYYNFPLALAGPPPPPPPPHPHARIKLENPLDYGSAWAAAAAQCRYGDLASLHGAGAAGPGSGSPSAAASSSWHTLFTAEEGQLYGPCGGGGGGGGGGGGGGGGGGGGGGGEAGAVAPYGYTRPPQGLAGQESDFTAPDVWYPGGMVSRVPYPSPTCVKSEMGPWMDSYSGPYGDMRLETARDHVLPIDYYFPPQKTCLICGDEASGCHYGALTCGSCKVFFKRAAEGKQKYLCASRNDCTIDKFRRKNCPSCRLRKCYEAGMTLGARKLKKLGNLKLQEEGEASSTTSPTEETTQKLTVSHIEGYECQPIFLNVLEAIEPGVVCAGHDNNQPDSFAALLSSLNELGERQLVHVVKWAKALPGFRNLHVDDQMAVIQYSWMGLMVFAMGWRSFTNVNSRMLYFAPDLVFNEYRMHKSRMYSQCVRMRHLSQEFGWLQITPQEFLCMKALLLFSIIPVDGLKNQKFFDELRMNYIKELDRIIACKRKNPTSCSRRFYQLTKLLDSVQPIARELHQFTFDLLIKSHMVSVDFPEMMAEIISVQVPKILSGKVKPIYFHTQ

As for `CCCCOCCOCCOCCO`, the Potency entry in experiment [1], in experiment [3], in experiment [4], in experiment [5], in [6] and in experiment [7] was “inactive” in each case. The Potency entry in experiment [8], in experiment [9], in [10], in experiment [11] and in experiment [12] was “inactive” throughout. For the same compound, in [2], the outcome was inactive.

Take `Cc1ccc2c(n1)Oc1ccc(C(C)C(=O)OCC(=O)N(C)C)cc1C2` (configuration not stated): the Potency result in experiment [1], in experiment [3], in experiment [4], in experiment [5], in experiment [6] and in [13] was “inactive” throughout. For the same compound, the Potency result in experiment [14], in [9], in [10], in experiment [11], in experiment [15] and in experiment [17] was “inactive” in each case. In addition, the compound was called inactive in experiment [2] and in [16]. Further, the Potency in [8] is 26.6 µM (active).

Take `Clc1nc(Cl)c(Cl)c(Cl)c1Cl`: the Potency result in experiment [1], in experiment [3], in experiment [4], in experiment [5], in experiment [6] and in [13] was “inactive” in each case. Further, the Potency result in experiment [8], in experiment [9], in experiment [10], in experiment [11] and in experiment [12] was “inactive” each time. Further, the outcome in experiment [2] was inactive. Further, the Potency in experiment [14] is 15.6 µM (active) and 24.5 µM (active).

For `CCCCC/C=C/C=C/C=O`, the Potency entry in [1], in experiment [3], in experiment [4], in experiment [5], in experiment [6] and in experiment [13] was “inactive” each time. For the same compound, the Potency result in [7], in [11] and in [12] was “inactive” each time. The outcome in experiment [2] and in experiment [18] was inactive. For the same compound, the Potency in experiment [14] is 49 µM (active); in experiment [8], 19.3 µM (active); in [9], “inactive and 21.7 µM (active)”; in experiment [10], “inactive and 17.2 µM (active)”.

In the case of `CCCCC(CC)COP(=O)(OCC(CC)CCCC)OCC(CC)CCCC` (configuration not stated), the Potency result in experiment [1], in [3], in experiment [4], in [5], in experiment [6] and in experiment [13] was “inactive” each time. Also, the Potency result in experiment [14], in [7], in [8], in [9], in experiment [10] and in [11] was “inactive” in each case. Also, the Potency result in experiment [12] is “inactive”. The outcome in [2] and in experiment [18] was inactive.

For the compound `c1ccc2sc(SSN3CCOCC3)nc2c1`, the Potency entry in experiment [1], in experiment [3], in [4], in experiment [5], in experiment [6] and in experiment [7] was “inactive” each time. Also, the call in experiment [2] and in [18] was inactive. The Potency is 2.43 µM (active) in experiment [8]; 9.67 µM (active) and 2.73 µM (active) in experiment [9]; 13.7 µM (active) and 2.17 µM (active) in experiment [10]; 4.36 µM (active) in experiment [11].

Turning to `O=C=Nc1ccc(Cc2ccc(N=C=O)cc2)cc1`, the Potency entry in experiment [1], in [3], in experiment [4], in experiment [5], in [6] and in experiment [13] was “inactive” in each case. Also, the Potency result in experiment [14], in experiment [7], in experiment [10], in [11] and in experiment [12] was “inactive” in each case. Moreover, the call in [2] and in experiment [18] was inactive. For the same compound, the Potency in [8] was 21.3 µM (active) and inactive; in experiment [9] it was 10.7 µM (active) and inactive.
